# In PubChem BioAssay (Tox21):
# Values joined by “and” are separate entries in the source; they are usually repeats but may differ in a detail not shown here. Equal entries are not always repeated. Inconclusive results are not listed. Where a call stands in place of a potency, no number is given. The source holds several records for some structures; these can differ, active in one and inactive in another. Active and inactive are the calls of the source. Unless noted, calls come from the whole dose curve; as a rule, active = well fitted curve in the direction sought with a large enough effect in the repeat runs; inconclusive = weak or mixed curves; inactive = no such curve, though single readings can be large; an effect the other way counts as inactive or inconclusive.
# How the values were obtained:
# [1] = target: Retinoic acid receptor RXR-alpha (Homo sapiens) (UniProt P19793); assay: qHTS assay to identify small molecule agonists of the RXR signaling pathway (AID 1159527; calls by dose curve; note: nearly all actives have a fitted effect of over 35% in size)
# Sequence of Retinoic acid receptor RXR-alpha (Homo sapiens) (P19793 whole entry, looked up): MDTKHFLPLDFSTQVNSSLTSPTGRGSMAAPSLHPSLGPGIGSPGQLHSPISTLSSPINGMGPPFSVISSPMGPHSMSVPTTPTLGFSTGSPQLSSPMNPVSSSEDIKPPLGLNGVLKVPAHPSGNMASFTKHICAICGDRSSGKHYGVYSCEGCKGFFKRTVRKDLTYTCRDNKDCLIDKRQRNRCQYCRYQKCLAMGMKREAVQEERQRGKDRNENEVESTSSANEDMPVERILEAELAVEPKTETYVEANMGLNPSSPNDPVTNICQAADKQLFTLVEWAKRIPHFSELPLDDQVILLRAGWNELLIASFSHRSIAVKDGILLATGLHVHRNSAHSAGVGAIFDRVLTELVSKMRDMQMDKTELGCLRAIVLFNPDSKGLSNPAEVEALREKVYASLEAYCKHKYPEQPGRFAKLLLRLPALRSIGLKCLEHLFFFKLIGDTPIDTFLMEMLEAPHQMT
# How it was run: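 Agonist-mode beta-lactamase reporter assay: HEK 293T RXR-alpha-UAS-bla cells treated 16 hr at 37 C with compounds, 9-cis retinoic acid as positive control. LiveBLAzer FRET substrate, 405 nm excitation, 460/530 nm emission.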
# [2] = qHTS assay to identify small molecule agonists of the RXR signaling pathway - cell viability counter screen (AID 1159529); note: series mostly up to about 77 µM; nearly all actives have a fitted effect of over 50% in size
# How it was run: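 CellTiter-Glo luminescence gave viability in the wells also read for beta-lactamase. Cells (RXR-alpha-UAS-bla HEK 293T, 2% charcoal-stripped FBS medium) had 5 hr plating, then 16 hr compound exposure at 37 C; tetraoctyl ammonium bromide served as positive control.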
# [3] = qHTS assay to identify small molecule antagonists of the retinoid acid receptor (RAR) signaling pathway - cell viability counter screen (AID 1159551); note: nearly all actives have a fitted effect of over 35% in size
# How it was run: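 Cytotoxicity counter screen: ATP content quantified by CellTiter-Glo luminescence in C3RL4 cells treated 6 hr at 37 C with compound and retinol (1 uM final). Cells plated at 1,000/well and cultured overnight before dosing.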
# [4] = qHTS assay to identify small molecule antagonists of the retinoic acid receptor (RAR) signaling pathway (AID 1159552; note: nearly all actives have a fitted effect of over 50% in size)
# How it was run: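 Luminescent RARE reporter read-out in C3RL4 cells: 6 hr co-treatment at 37 C of test compounds with retinol at 1 uM final. Cells plated overnight beforehand; luciferase reagent incubated 30 min at room temperature before reading.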
# [5] = qHTS assay to identify small molecule agonists of the retinoic acid receptor (RAR) signaling pathway (AID 1159553)
# How it was run: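 Luminescence was measured 30 min after luciferase reagent addition at room temperature. Before that, C3RL4 reporter cells (1,000 per well, plated overnight) were treated with compound for 6 hr at 37 C and 5% CO2.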
# [6] = qHTS assay to identify small molecule antagonists of the estrogen related receptor (ERR) signaling pathway from Tox21 library - cell viability counter screen (AID 1224834); note: nearly all actives have a fitted effect of over 30% in size
# How it was run: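 CellTiter-Fluor fluorescence, read after 30 min at 37 C, measures viability of ERR cells. Cells plated at 2,000/well and incubated 6 h before pin-tool compound addition, then exposed 17.5 hours at 37 C.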
# [7] = target: Luciferin 4-monooxygenase (Photinus pyralis) (UniProt P08659); assay: qHTS assay to identify small molecule inhibitors of firefly luciferase (AID 1224835); note: nearly all actives have a fitted effect of over 25% in size; note: potency is the fitted concentration of half-maximal effect
# Sequence of Luciferin 4-monooxygenase (Photinus pyralis) (P08659 whole entry, looked up): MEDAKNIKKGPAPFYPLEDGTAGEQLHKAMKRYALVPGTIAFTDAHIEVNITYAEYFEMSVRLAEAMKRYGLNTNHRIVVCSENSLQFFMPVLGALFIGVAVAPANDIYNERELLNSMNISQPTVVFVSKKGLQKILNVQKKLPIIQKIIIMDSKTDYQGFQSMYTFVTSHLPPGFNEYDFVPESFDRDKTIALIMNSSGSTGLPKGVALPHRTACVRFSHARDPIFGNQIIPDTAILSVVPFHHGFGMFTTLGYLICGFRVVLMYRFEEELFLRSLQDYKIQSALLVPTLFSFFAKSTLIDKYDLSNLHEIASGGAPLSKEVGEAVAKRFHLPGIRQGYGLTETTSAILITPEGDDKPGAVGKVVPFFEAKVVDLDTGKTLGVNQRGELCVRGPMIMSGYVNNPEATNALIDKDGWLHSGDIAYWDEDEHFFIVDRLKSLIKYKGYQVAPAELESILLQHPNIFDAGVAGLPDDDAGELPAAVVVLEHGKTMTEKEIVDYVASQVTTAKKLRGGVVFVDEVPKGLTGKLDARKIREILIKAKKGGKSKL
# How it was run: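 Quantitative HTS format; KM concentrations of both substrates. Purified P. pyralis FLuc activity quantified from luminescence images.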
# [8] = qHTS assay to identify small molecule agonists of the constitutive androstane receptor (CAR) signaling pathway - cell viability counter screen (AID 1224836); note: series mostly up to about 92 µM; nearly all actives have a fitted effect of over 45% in size
# How it was run: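 Cell viability multiplexed with the CAR agonist screen: CellTiter-Fluor fluorescence after 23 hr at 37 C. HepG2-CYP2B6-hCAR cells got compounds at 15 concentrations with PK11195 at 0.75 uM final.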
# [9] = qHTS assay to identify small molecule antagonists of the constitutive androstane receptor (CAR) signaling pathway - cell viability counter screen (AID 1224837); note: series mostly up to about 92 µM; nearly all actives have a fitted effect of over 45% in size
# How it was run: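 Cytotoxicity counter-screen: CellTiter-Fluor fluorescence after 23 h compound exposure (15-point qHTS) in double-stable HepG2-CYP2B6-hCAR cells, with 50 nM CITCO added.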
# [10] = qHTS assay to identify small molecule antagonists of the estrogen related receptor signaling pathway with the pleiotropic PPARgamma coactivator (PGC) from Tox21 10K library - cell viability counter screen (AID 1224840; active = well fitted cell-killing curve with a large enough effect in the repeat runs, not every such curve was filed as active; note: nearly all actives have a fitted effect of over 40% in size)
# How it was run: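 Counter-screen for cytotoxicity: after 17.5 h compound exposure at 37 C, CellTiter-Fluor reagent added to PGC/ERR cells for 30 min and fluorescence read. Cells were seeded at 2,000 per well 6 h before dosing.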
# [11] = target: Thyrotropin receptor (Homo sapiens) (UniProt P16473); assay: qHTS assay to identify small molecule agonists of the thyroid stimulating hormone receptor (TSHR) signaling pathway (AID 1224843; calls by dose curve; note: nearly all actives have a fitted effect of over 45% in size; note: potency is the fitted concentration of half-maximal effect)
# Sequence of Thyrotropin receptor (Homo sapiens) (P16473 whole entry, looked up): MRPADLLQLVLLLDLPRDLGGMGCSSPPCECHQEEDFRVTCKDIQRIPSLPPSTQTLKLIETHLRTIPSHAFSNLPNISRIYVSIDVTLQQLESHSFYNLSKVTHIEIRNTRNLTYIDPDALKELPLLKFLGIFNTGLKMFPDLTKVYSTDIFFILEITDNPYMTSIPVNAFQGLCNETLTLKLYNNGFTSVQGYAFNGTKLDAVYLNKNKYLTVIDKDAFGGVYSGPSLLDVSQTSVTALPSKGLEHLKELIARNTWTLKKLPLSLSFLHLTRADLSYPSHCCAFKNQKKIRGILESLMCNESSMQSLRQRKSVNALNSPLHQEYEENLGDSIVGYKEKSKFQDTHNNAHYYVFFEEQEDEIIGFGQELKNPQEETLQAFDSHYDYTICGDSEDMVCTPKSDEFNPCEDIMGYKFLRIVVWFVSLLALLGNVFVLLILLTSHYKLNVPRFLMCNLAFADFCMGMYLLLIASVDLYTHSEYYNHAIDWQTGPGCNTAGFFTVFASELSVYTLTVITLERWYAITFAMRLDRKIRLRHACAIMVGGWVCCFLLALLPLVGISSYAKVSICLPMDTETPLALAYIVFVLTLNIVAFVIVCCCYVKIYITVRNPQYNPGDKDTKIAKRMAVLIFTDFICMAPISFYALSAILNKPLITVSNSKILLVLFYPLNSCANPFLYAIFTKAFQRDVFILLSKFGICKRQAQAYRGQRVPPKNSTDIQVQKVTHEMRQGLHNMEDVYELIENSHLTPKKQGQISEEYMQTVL
# How it was run: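 Compounds are titrated over 15 concentrations, in triplicate, onto TSHR-HEK293 cells seeded at 800/well. Plates sit 30 min at room temperature before cAMP-d2 and anti-cAMP cryptate are added; signal is read after a further hour.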
# [12] = qHTS assay to identify small molecule agonists of the hypoxia (HIF-1) signaling pathway - cell viability counter screen (AID 1224844; calls by dose curve; note: nearly all actives have a fitted effect of over 50% in size)
# How it was run: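 Cytotoxicity measured by CellTiter-Glo ATP luminescence in the wells also read for beta-lactamase signal. Cells were HRE-bla ME-180 (2,000/well, 0.5% dialyzed FBS), exposed to compounds for 17 h at 37C.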
# [13] = qHTS assay to identify small molecule agonists of H2AX (AID 1224845; active = well fitted activation curve with a large enough effect in the signal ratio in the repeat runs, not every such curve was filed as active; the % refers to the signal ratio)
# How it was run: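 Wild-type CHO-K1 cells plated overnight, then exposed 3 hr at 37C to compounds at 15 concentrations (0.76% DMSO). Lysed, then HTRF anti-pH2AX(S139)-cryptate/anti-H2AX-d2 detection after 24 hr at room temperature; emissions 665 and 620 nm.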
# [14] = qHTS assay to identify small molecule agonists of the hypoxia (HIF-1) signaling pathway (AID 1224846; active = well fitted activation curve with a large enough effect in the signal ratio in the repeat runs, not every such curve was filed as active; the % refers to the signal ratio)
# How it was run: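 Compounds added to ME-180 cells carrying hypoxia-response-element beta-lactamase reporter (0.5% dialyzed FBS, 5 h preplating), 17 h at 37C; agonist activity detected by CCF4-AM B/G FRET read-out.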
# [15] = target: Nuclear receptor subfamily 1 group I member 3 (Homo sapiens) (UniProt Q14994); assay: qHTS assay to identify small molecule antagonists of the constitutive androstane receptor (CAR) signaling pathway (AID 1224838);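 note: HepG2 cells stably expressing hCAR with CYP2B6 luciferase reporter stimulated by CITCO; nearly all actives have a fitted effect of over 40% in size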
# Sequence of Nuclear receptor subfamily 1 group I member 3 (Homo sapiens) (Q14994 whole entry, looked up): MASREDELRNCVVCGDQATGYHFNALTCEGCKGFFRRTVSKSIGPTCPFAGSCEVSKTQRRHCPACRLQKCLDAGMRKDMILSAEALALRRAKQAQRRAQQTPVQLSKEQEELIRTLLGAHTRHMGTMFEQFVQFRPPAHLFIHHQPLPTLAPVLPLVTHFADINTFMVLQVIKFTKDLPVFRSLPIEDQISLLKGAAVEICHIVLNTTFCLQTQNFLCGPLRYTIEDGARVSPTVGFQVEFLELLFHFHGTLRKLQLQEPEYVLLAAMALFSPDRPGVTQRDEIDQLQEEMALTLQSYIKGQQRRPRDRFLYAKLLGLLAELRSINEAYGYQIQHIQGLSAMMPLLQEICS
# How it was run: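 Antagonism measured as luciferase signal (ONE-Glo, 30 min, room temperature) in CAR-stimulated cells: HepG2-CYP2B6-hCAR double-stable line exposed 24 hr at 37 C to compound in a 15-point series plus 50 nM CITCO.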
# [16] = target: Nuclear receptor subfamily 1 group I member 3 (Homo sapiens) (UniProt Q14994); assay: qHTS assay to identify small molecule agonists of the constitutive androstane receptor (CAR) signaling pathway (AID 1224839); note: nearly all actives have a fitted effect of over 15% in size; note: potency is the fitted concentration of half-maximal effect;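 for activation: HepG2 cells stably carrying human CAR and a CYP2B6 luciferase reporter; series mostly up to about 92 µM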
# How it was run: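 Luminescent ONE-Glo read-out after 24 hr, 37 C exposure of double-stable HepG2-CYP2B6-hCAR reporter cells to a 15-point compound series, in the presence of 0.75 uM PK11195 (final).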
# [17] = qHTS assay to identify small molecule antagonists of the estrogen related receptor signaling pathway with the pleiotropic PPARgamma coactivator (PGC) from Tox21 10K library (AID 1224841; call rule not given here; note: series mostly up to about 92 µM; actives are mostly falling curves and most rising ones were filed inactive; nearly all actives have a fitted effect of over 50% in size)
# How it was run: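 Luminescence (One-Glo, 30 min at room temperature) after 18 h compound treatment at 37 C of PGC/ERR reporter cells plated at 2,000 cells/well and settled 6 h beforehand.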
# [18] = qHTS assay to identify small molecule agonists of the estrogen related receptor signaling pathway with the pleiotropic PPARgamma coactivator (PGC) from Tox21 10K library (AID 1224842); note: nearly all actives have a fitted effect of over 15% in size
# How it was run: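 PGC/ERR reporter cells (NTP line) were seeded 2,000 per well, rested 6 h at 37 C/5% CO2, then pin-dosed with compounds in DMSO for 18 h at 37 C; luciferase read by One-Glo luminescence after 30 min at room temperature.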
# [19] = qHTS assay to identify small molecule antagonists of the estrogen related receptor (ERR) signaling pathway - cell viability counter screen (AID 1224818);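 note: series mostly up to about 46 µM; viability measured after 17.5 h of compound exposure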
# How it was run: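 Cytotoxicity counter screen: fluorescence from CellTiter-Fluor, added after 17.5 h compound exposure at 37 C and read 30 min later. ERR cell line seeded at 2,000 cells/well, preincubated 6 h before dosing.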
# [20] = qHTS assay to identify small molecule antagonists of the estrogen related receptor signaling pathway with the pleiotropic PPARgamma coactivator (PGC) cell viability counter screen (AID 1224822; note: series mostly up to about 46 µM)
# How it was run: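 Viability counter-screen read by fluorescence intensity after 30 min with CellTiter-Fluor at 37 C; PGC/ERR reporter cells were exposed to compounds for 17.5 h at 37 C following a 6 h preincubation.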
smiles,measurement,setting,value
O=C(O)c1cc(C(=O)O)cc(S(=O)(=O)O)c1,Potency,[1],inactive
same,Potency,[2],inactive
same,outcome,[3],inactive
same,Potency,[4],inactive
same,Potency,[5],inactive
same,Potency,[6],inactive
same,Potency,[7],inactive
same,Potency,[8],inactive
same,Potency,[9],inactive
same,Potency,[10],inactive
same,Potency,[11],inactive
same,Potency,[12],inactive
same,Potency,[13],inactive
same,outcome,[14],inactive
Cc1cc(C)c(C)cc1C,Potency,[1],inactive
same,Potency,[2],inactive
same,outcome,[3],inactive
same,Potency,[4],inactive
same,Potency,[5],inactive
same,Potency,[6],inactive
same,Potency,[7],inactive
same,Potency,[8],inactive
same,Potency,[9],inactive
same,Potency,[10],inactive
same,Potency,[11],inactive
same,Potency,[12],inactive
same,Potency,[13],inactive
same,outcome,[14],inactive
O=C(Oc1ccccc1)c1ccccc1,Potency,[1],inactive
same,Potency,[2],inactive
same,outcome,[3],inactive
same,Potency,[4],inactive
same,Potency,[5],inactive
same,Potency,[6],inactive
same,Potency,[7],inactive and 71 µM (active)
same,Potency,[8],inactive
same,Potency,[9],inactive
same,Potency,[15],inactive
same,Potency,[16],inactive
same,Potency,[17],inactive
same,outcome,[18],inactive
same,Potency,[11],inactive
same,Potency,[12],inactive
same,Potency,[13],inactive
same,outcome,[14],inactive
c1ccc2scnc2c1,Potency,[1],inactive
same,Potency,[2],inactive
same,outcome,[3],inactive
same,Potency,[4],inactive
same,Potency,[5],inactive
same,Potency,[6],inactive
same,Potency,[7],inactive
same,Potency,[8],inactive
same,Potency,[9],inactive
same,Potency,[11],inactive
same,Potency,[12],inactive
same,Potency,[13],inactive
same,outcome,[14],inactive
CCCCCCOCCO,Potency,[1],inactive
same,Potency,[2],inactive
same,outcome,[3],inactive
same,Potency,[4],inactive
same,Potency,[6],inactive
same,Potency,[7],inactive
same,Potency,[8],inactive
same,Potency,[9],inactive
same,Potency,[15],inactive
same,Potency,[16],inactive
same,Potency,[10],inactive
same,Potency,[12],inactive
same,Potency,[13],inactive
same,outcome,[14],inactive
Cc1ccc2oc(=O)ccc2c1,Potency,[1],inactive
same,Potency,[2],inactive
same,outcome,[3],inactive
same,Potency,[4],inactive
same,Potency,[6],inactive
same,Potency,[7],inactive
same,Potency,[8],inactive
same,Potency,[9],inactive
same,Potency,[15],inactive
same,Potency,[11],inactive
same,Potency,[12],inactive
same,Potency,[13],inactive
same,outcome,[14],inactive
CC(=O)CC(=O)Nc1ccccc1C,Potency,[1],inactive
same,Potency,[2],inactive
same,outcome,[3],inactive
same,Potency,[4],inactive
same,Potency,[5],inactive
same,Potency,[6],inactive
same,Potency,[7],inactive
same,Potency,[8],inactive
same,Potency,[9],inactive
same,Potency,[16],inactive
same,Potency,[17],inactive
same,outcome,[18],inactive
same,Potency,[11],9.8 µM (active) and inactive
same,Potency,[12],inactive
same,Potency,[13],inactive
same,outcome,[14],inactive
O=C(O)CCCC[C@@H]1SC[C@@H]2NC(=O)N[C@@H]21,Potency,[1],inactive
same,Potency,[2],inactive
same,outcome,[3],inactive
same,Potency,[4],inactive
same,Potency,[6],inactive
same,Potency,[7],inactive
same,Potency,[8],inactive
same,Potency,[9],inactive
same,Potency,[15],inactive
same,Potency,[16],inactive
same,Potency,[10],inactive
same,Potency,[17],inactive
same,outcome,[18],inactive
same,Potency,[11],inactive
same,Potency,[12],inactive
same,Potency,[13],inactive
NNc1nncc2ccccc12,activation,[1],-4.54% [at 15.8 µM] (inactive)
same,"activity change, negative = cytotoxicity",[2],-0.524% [at 15.8 µM] (inactive)
same,outcome,[3],inactive
same,Potency,[4],inactive
same,outcome,[19],inactive
same,outcome,[20],inactive
same,"viability change, negative = cytotoxic",[6],6.05% [at 19 µM] (inactive)
same,Potency,[8],inactive
same,Potency,[9],inactive
same,Potency,[15],inactive
same,Potency,[16],12.2 µM (active)
same,activation,[16],12.7% [at 19 µM] (inactive)
same,"viability change, negative = cytotoxic",[10],3.22% [at 19 µM] (inactive)
same,activation,[11],-1.13% [at 19 µM] (inactive)
same,Potency,[12],inactive
same,activation (H2AX phosphorylation),[13],1% [at 31.6 µM] (inactive)
